Drawing on PubChem BioAssay, this text covers inhibition and activation for 20 molecules.

A number with no mark means an inactive call. The list shows a part of the results. Activity calls are given as the source filed them. Cut-off read from the data, not from the text of the source, unless noted: active = inhibition above about 25%; inactive = the rest.

Test [1] concerns the target Nuclear receptor coactivator 1 (Homo sapiens) (UniProt Q15788). Kind of test: SRC1 coactivator transcriptional activity inhibitors, confirmation, cell-based, luminescence, quadruplicate (AID 588820;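 active = mean inhibition above 46.68%, the untreated control wells mean plus 3 SD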;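 note: 0% = DMSO wells and 100% = gossypol 36 µM treated wells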). The settings on record: HEK293 GAL4-SRC1 luciferase reporter, at 3.6 µM, hits give high values. On the technique in general: A reporter such as luciferase makes a cellular process visible.

Test [2] in a line: VP16 transactivation inhibitors, counter-screen for SRC1 inhibitor project, cell-based, luminescence, high throughput (AID 588824). Conditions: cell-based VP16 transactivation luciferase luminescence; at 3.6 µM; hits give high values. A general note: The purpose of a counterscreen is to sort out artefacts and off-target activity.
Test [3] can be described thus: StAR promoter reporter inhibitors, counter-screen for LRH-1 inverse agonist project, cell-based, luminescence, high throughput (AID 651611; in the data active = inhibition above about 28%). The settings on record: StAR promoter luciferase reporter counterscreen, at 3.6 µM, hits give high values.
In test [4] the target is Nuclear receptor subfamily 5 group A member 2 (Homo sapiens) (UniProt O00482). Nature of the test: LRH-1 (NR5A2) inverse agonists, retest, confirmation, cell-based, luminescence (AID 651613; in the data active = inhibition above about 42%;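 note: HEK293T cells co-transfected with LRH-1 and StAR promoter luciferase reporter; 0% = vehicle wells and 100% = parental cells lacking receptor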). Conditions: cell-based LRH-1 luciferase reporter, inverse agonism; at 3.6 µM; hits give high values.
The target of test [5] is Steroidogenic factor 1 (Homo sapiens) (UniProt Q13285). Nature of the test: SF1 (NR5A1) inverse agonists, counter-screen for LRH-1 inverse agonist project, cell-based, luminescence, high throughput (AID 651614; in the data active = inhibition above about 44%;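 note: cells cotransfected with StAR promoter reporter and SF1 expression vector; 0% = vehicle on cells with receptor and 100% = vehicle on cells lacking receptor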). Conditions: cell-based SF1 luciferase reporter, at 3.6 µM, hits give high values.
Test [6] in a line: VP16 transactivation reporter inhibitors, counter-screen for LRH-1 inverse agonist project, cell-based, luminescence, high throughput (AID 651615; in the data active = inhibition above about 33%). The settings on record: Gal4-VP16 luciferase reporter cells, at 3.6 µM, hits give high values.
Test [7] can be described thus: growth loss of phage-infected RecBCD+ E. coli, confirmation, RecBCD inhibitor project, absorbance, E. coli V66, T4 gene 2 phage (AID 651982;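 active = mean inhibition over triplicates exceeding the hit threshold derived in the original primary screen, cut at about 11% in these data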). Conditions: E. coli V66 + T4 2- phage, growth OD; at 11.9 µM; hits give high values.
Test [8] in a line: E. coli viability inhibition, counter-screen for RecBCD inhibitor project, absorbance, high throughput (AID 651983; in the data active = inhibition above about 20%;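 note: E. coli strain V66 grown with compound alone and no phage infection; 0% = bacteria with DMSO vehicle only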). The settings on record: absorbance (OD) growth, at 11.9 µM, hits give high values.
The nature of test [9]: growth loss of phage-infected AddAB-carrying E. coli, confirmation, counter-screen for RecBCD inhibitor project, absorbance, E. coli V3065, T4 phage (AID 651984;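 active = mean inhibition above the solvent-only control wells' mean plus 3 SD, cut at about 22% in these data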;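 note: higher means less bacterial growth from phage killing when AddAB is blocked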). Conditions: E. coli expressing H. pylori AddAB + T4 phage, OD growth; at 11.9 µM; hits give high values; gene 2 mutant T4, recBCD-deleted host.
Test [10] addresses Oxysterols receptor LXR-beta (Homo sapiens) (UniProt P55055). Nature of the test: LXR agonists, Gal4 luciferase reporter, confirmation, counter-screen for hcDAF-12 agonist project, cell-based, luminescence, HEK293, H. contortus campaign (AID 743027;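 active = mean percent activation of the reporter above a cutoff set as the average over tested compounds plus their standard deviation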). Conditions: HEK293 Gal4-LXR tk-luc reporter, 24 h, at 6.8 µM, hits give high values, normalized: DMSO 0%, positive control 100%.
For test [11], the system named is Nuclear hormone receptor DAF-12 (Haemonchus contortus). Nature of the test: H. contortus DAF-12 receptor agonists, confirmation, cell-based, luminescence, HEK293, lit1-tk-luc, triplicate (AID 743032;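 active = mean activation across triplicate tests above the threshold derived from the earlier primary screen, cut at about 5.5% in these data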;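 note: 0% = DMSO only wells and 100% = 3 µM Δ7-dafachronic acid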). Conditions: HEK293 hcDAF-12 lit1-tk-luc reporter, at 6.8 µM, hits give high values, % of Δ7-dafachronic acid response.
Test [12] deals with transactivating tegument protein VP16 (Human herpesvirus 1). Nature of the test: VP16 transactivation reporter inhibitors, counter-screen for SRC2 inhibitor project, cell-based, luminescence, single concentration (AID 652007; in the data active = inhibition above about 36%). The settings on record: cell-based VP16 transactivation luciferase reporter, at 8.9 µM, hits give high values.
Test [13] concerns the target Nuclear receptor coactivator 2 (Homo sapiens) (UniProt Q15596). Nature of the test: SRC2 coactivator transcriptional activity inhibitors, confirmation, cell-based, luminescence, HEK293, triplicate (AID 652008;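 active = mean inhibition above 46.5%, the solvent-only control mean plus 3 SD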;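 note: 0% = DMSO-treated cells and 100% = Gossypol at 36 µM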). Conditions: HEK293 GAL4-SRC2 luciferase reporter, at 8.9 µM, hits give high values.
The target of test [14] is Receptor-interacting serine/threonine-protein kinase 2 (Homo sapiens) (UniProt O43353). Kind of test: NOD2-RIPK2 binding disruptors, retest, confirmation, fluorescence, CHO cells, BLA complementation, triplicate (AID 624370;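 active = mean inhibition across replicates above a set limit taken from the earlier primary screen, cut at about 21% in these data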;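 note: 0% = DMSO-only wells and the high end = clavulanate BLA-blocked wells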). Conditions: CCF4 FRET, at 4.98 µM, hits give high values.
Test [15] is described as follows: beta-lactamase reporter inhibitors in CHO cells, confirmation, artefact control for NOD2-RIPK2 interaction inhibitor project, cell-based, CHO-K1 CMV-bla, CCF4 FRET, fluorescence (AID 624371;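 active = mean inhibition above the low-control mean inhibition plus three low-control SD, cut at about 11% in these data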;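 note: 0% = DMSO only wells and 100% = clavulanate high control wells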). Conditions: CCF4 FRET ratio, counterscreen, at 4.98 µM, hits give high values.

Chain of Nuclear receptor subfamily 5 group A member 2 (Homo sapiens) (O00482 whole entry, looked up): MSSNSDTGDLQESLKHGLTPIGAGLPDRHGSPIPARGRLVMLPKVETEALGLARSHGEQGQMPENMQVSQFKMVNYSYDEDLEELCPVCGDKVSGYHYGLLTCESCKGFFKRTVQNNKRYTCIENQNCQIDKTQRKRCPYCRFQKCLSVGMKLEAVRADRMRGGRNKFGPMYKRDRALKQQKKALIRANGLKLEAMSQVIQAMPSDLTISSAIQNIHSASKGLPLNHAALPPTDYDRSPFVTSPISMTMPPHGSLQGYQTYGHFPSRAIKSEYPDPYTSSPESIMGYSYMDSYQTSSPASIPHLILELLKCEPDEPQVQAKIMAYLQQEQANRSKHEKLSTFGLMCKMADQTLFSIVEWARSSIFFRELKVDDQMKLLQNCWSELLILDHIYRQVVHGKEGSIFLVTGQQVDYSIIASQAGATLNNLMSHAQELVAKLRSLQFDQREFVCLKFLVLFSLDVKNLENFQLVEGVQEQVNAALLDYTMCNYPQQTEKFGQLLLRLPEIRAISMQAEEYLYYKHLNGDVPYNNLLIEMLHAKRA
Chain of Nuclear receptor coactivator 1 (Homo sapiens) (Q15788 whole entry, looked up, the tested form may be a part): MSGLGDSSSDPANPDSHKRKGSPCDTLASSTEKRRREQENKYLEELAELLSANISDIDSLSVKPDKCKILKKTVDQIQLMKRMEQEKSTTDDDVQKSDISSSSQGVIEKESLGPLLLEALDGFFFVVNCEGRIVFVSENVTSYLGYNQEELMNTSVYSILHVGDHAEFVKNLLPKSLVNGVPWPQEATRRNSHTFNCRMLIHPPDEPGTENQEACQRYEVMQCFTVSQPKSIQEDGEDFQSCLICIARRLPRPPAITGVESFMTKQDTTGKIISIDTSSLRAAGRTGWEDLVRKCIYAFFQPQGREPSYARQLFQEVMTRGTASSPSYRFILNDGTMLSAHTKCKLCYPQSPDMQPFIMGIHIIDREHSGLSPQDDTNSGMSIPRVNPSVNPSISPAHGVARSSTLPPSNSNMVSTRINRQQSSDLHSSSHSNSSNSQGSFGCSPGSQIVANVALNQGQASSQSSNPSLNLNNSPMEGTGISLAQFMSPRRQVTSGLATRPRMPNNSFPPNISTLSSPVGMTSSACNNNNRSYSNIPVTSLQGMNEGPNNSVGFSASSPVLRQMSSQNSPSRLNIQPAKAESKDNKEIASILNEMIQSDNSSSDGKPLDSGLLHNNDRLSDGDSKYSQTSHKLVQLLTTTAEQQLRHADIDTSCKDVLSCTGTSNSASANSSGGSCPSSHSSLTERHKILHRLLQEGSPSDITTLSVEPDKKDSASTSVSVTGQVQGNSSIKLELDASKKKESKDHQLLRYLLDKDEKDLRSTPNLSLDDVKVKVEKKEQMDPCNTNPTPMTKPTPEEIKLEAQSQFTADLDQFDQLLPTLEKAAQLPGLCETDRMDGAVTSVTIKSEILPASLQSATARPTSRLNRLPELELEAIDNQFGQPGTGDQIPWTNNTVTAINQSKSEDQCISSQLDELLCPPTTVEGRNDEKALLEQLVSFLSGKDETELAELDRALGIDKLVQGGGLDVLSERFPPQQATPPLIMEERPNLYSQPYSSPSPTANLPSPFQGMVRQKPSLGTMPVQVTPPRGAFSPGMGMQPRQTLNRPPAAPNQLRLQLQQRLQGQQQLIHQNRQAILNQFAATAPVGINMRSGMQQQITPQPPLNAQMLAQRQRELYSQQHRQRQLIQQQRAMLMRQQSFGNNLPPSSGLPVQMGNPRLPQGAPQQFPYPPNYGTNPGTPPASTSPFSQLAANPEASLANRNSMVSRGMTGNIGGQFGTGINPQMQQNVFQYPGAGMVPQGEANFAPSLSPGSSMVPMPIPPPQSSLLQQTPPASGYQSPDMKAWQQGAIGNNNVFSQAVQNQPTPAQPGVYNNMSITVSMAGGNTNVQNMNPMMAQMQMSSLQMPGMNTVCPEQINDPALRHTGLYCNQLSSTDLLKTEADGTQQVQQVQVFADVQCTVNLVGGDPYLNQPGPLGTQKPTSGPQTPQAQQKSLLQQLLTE
Chain of Steroidogenic factor 1 (Homo sapiens) (Q13285 whole entry, looked up, the tested form may be a part): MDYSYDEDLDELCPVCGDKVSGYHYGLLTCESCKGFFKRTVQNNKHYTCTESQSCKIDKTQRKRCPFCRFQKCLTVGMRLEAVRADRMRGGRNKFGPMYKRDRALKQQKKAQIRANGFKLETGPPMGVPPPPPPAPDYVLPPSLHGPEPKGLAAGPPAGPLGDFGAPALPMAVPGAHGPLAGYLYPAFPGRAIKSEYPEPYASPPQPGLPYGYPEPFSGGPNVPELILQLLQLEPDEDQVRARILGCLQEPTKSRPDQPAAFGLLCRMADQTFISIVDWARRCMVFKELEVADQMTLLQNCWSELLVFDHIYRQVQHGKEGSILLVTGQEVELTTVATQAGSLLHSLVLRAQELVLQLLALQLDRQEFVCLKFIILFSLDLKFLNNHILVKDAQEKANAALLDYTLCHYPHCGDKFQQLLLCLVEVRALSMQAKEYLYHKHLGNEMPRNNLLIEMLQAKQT
Chain of Nuclear receptor coactivator 2 (Homo sapiens) (Q15596 whole entry, looked up, the tested form may be a part): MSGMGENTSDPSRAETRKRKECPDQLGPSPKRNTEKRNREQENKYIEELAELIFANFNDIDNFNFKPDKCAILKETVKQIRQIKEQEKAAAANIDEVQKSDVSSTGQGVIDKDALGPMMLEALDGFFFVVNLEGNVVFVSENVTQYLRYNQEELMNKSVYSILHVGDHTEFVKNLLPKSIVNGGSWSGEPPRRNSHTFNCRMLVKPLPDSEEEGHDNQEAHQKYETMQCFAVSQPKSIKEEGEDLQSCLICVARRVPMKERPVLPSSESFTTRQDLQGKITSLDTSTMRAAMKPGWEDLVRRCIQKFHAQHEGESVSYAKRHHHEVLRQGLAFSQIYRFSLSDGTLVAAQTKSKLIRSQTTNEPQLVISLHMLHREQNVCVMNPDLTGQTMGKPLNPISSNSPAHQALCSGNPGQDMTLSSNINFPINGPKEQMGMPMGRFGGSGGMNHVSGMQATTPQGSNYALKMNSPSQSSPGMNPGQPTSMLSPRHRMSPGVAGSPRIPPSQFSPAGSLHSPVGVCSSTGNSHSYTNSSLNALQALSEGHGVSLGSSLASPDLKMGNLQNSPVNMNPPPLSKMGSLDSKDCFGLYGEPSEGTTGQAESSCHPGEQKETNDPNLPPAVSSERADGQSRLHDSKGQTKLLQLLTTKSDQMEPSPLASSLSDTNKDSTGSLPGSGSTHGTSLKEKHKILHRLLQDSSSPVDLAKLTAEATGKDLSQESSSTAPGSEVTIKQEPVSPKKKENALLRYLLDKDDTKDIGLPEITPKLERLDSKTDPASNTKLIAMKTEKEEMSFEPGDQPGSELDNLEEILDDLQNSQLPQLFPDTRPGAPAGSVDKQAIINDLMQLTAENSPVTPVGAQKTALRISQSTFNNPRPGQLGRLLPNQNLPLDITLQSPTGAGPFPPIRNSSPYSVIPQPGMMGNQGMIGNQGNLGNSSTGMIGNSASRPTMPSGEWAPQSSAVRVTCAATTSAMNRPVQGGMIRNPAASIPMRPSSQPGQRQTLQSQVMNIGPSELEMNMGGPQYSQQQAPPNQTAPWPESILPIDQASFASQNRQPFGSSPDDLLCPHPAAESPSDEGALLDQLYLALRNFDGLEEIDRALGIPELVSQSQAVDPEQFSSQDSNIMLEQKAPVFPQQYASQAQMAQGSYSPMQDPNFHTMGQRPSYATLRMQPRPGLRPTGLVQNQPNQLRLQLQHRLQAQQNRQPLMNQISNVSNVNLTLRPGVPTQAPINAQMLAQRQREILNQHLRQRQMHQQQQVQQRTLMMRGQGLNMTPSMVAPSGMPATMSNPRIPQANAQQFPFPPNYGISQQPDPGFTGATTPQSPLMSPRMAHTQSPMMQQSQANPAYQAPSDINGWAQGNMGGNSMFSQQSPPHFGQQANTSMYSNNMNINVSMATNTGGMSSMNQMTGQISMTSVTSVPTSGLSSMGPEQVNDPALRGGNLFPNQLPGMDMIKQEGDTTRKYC
Chain of Receptor-interacting serine/threonine-protein kinase 2 (Homo sapiens) (O43353 whole entry, looked up): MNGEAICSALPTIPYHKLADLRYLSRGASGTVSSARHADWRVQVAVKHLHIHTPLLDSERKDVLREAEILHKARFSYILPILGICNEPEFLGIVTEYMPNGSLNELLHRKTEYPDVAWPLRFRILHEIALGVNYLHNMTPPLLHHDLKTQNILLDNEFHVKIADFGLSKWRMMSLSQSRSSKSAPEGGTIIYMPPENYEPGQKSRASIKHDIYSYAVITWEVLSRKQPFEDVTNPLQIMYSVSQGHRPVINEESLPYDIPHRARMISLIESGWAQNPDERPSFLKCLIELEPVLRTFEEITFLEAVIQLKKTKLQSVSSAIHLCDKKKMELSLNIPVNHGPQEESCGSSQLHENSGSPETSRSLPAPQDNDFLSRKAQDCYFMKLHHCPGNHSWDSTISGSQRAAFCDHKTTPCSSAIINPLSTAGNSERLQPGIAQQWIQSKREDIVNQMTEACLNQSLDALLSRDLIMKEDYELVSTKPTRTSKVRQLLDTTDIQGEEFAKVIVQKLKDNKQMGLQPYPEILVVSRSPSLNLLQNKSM
Chain of Oxysterols receptor LXR-beta (Homo sapiens) (P55055 whole entry, looked up, the tested form may be a part): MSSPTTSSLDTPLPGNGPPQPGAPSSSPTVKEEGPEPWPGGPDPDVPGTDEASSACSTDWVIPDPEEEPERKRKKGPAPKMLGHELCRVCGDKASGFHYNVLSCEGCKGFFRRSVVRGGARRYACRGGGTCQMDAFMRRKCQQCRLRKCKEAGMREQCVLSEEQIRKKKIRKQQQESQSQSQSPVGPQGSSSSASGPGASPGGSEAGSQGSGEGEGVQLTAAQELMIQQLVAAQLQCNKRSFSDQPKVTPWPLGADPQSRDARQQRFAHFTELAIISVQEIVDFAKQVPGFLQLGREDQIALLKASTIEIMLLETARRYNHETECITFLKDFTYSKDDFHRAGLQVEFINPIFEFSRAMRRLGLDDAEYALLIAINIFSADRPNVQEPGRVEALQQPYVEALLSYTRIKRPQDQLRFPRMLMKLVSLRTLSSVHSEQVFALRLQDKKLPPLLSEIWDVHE

As for `COc1ccc(NS(=O)(=O)c2ccc(-c3cnc(C4CC4)o3)cc2)cc1OC`, the inhibition (usually the relative decrease from the control value, in per cent) in test [1] was -15.9%; in test [2], 37.2% (active); in [3], 53.2% (active); in test [4], 77.5% (active); in test [5], 78.8% (active); in [6], 31.6% (active).

Consider `Fc1ccc(NC(=S)N2CCCN(c3ccc(C(F)(F)F)cn3)CC2)c(F)c1`, for which the inhibition was -32.2% in [1]; 36.5% (active) in [2]; 26.6% in test [3]; 57.6% (active) in [4]; 57.8% (active) in [5]; 51.6% (active) in test [6].

Turning to `Cc1ccc(Oc2ccc(OCC(=O)Nc3ccncc3)cc2)cc1`, the inhibition in [1] is -33.1%; in test [2], 41.3% (active); in test [3], 35.7% (active); in [4] it was 79.2% (active); in [5], 70.5% (active); in test [6] it was 51% (active).

`CCOC(=O)c1cc(C#N)c(N2CCN(C(=O)c3cccc(C(F)(F)F)c3)CC2)nc1C(F)(F)F`: the inhibition in [1] was 15.6%; in test [2] it was 29.2% (active); in [3], 15.5%; in [4], 48.8% (active); in [5], 51.3% (active); in [6], 32.3% (active).

With `Cc1ccc2c(c1)c(/C=C/c1cc[n+](C)cc1)c(C)n2C`, the inhibition in test [1] was 32.9%; in test [2], 57.1% (active); in test [3] it was 59.6% (active); in [4], 91.4% (active); in test [5], 81.1% (active); in test [6], 80% (active).

`O=C1c2cccc3cc([N+](=O)[O-])cc(c23)C(=O)N1CCN1CCCC1`: the inhibition is -86.9% in [1]; 42.6% (active) in [2]; 13.3% in test [3]; 91.6% (active) in [4]; 68.6% (active) in test [5]; 64.2% (active) in test [6].

For `Cc1sc2ncnc(NCC3COc4ccccc4O3)c2c1C` (stereo not given), the inhibition was -48.1% in [1]; 26.2% (active) in test [2]; 18% in [3]; 62% (active) in [4]; 46.1% (active) in test [5]; 57.4% (active) in test [6].

Take `CN(C)CCNc1ccc(CO)c2sc3ccc(O)cc3c(=O)c12`: the inhibition in test [1] is 44.8%; in [2], 39.1% (active); in [3] it was 77% (active); in test [4], 89.5% (active); in test [5], 75.7% (active); in test [6], 61.2% (active).

On to `COc1ccc(-c2coc3c(C(=O)NCc4ccc(OC)c(OC)c4)cccc23)c(C)c1`, for which the inhibition was -32% in test [1]; 41.2% (active) in test [2]; 28% (active) in test [3]; 80.8% (active) in test [4]; 49% (active) in test [5]; 57.8% (active) in test [6].

`CN(C(=O)c1cccc(NC(=O)Cc2ccc(NC(=O)C3CCCN(C(=O)CCc4ccccc4)C3)cc2)c1)C1CCCCC1` (stereo not given): the inhibition was 6.53% in test [1]; 28% (active) in test [2]; 24.3% in test [3]; 49.4% (active) in [4]; 48.5% (active) in test [5]; 45.2% (active) in test [6].

Turning to `CN(C)CCN1C(=O)c2cccc3cc([N+](=O)[O-])cc(c23)C1=O`, the inhibition in test [1] was -146%; in [2] it was 47.5% (active); in test [3], 67% (active); in [4], 96.7% (active); in test [5], 84.4% (active); in test [6], 68.2% (active).

Take `CCN(CC(=O)Nc1ccc(NC(C)=O)cc1)C(=O)C1(c2ccc(Cl)cc2)CCC1`: the inhibition in test [1] is 16.1%; in [2], 9.61%; in [3], -2.92%; in test [4] it was 40.1%; in [5] it was 27.4%; in test [6], 11.8%.

As to `Cc1ccc(S(=O)(=O)CC2CSc3nc4ccccc4n32)cc1` (stereo not given), the inhibition in test [1] is -13.8%; in test [2] it was 33.3% (active); in test [3], 22.6%; in [4], 65.3% (active); in [5], 54.6% (active); in test [6], 50.7% (active).

Take `NC(=S)NN=Cc1ccc(OC(=O)COc2cc(Cl)c(Cl)cc2Cl)cn1`: the inhibition is 1.21% in [7], 5.2% in test [8] and 23.4% (active) in test [9].

As to `CN(C)CCNC(=O)c1ccc(Cl)c2cc3ccccc3nc12`, the activation was 0.85% in [10] and 8.92% (active) in test [11].

Regarding `CCN(CC)CC(C)(C)C(=O)/C=C/c1ccc(/C=C/C(=O)C(C)(C)CN(CC)CC)cc1`, the inhibition is 84.5% (active) in [2]; 84.9% (active) in test [3]; 99.6% (active) in [4]; 95.1% (active) in test [5]; 88.8% (active) in [6].

On to `CC(=O)Nc1ccc(OCC(=O)Nc2ccc(Cl)c(S(=O)(=O)N3CCOCC3)c2)cc1`, for which the inhibition in [1] is -7.7%; in [2] it was 27.7% (active); in test [12] it was -7.09%; in [13] it was 19.6%.

`CCOC(=O)C1CCN(C(=O)c2ccc(OCC(=O)Nc3cccc(C(F)(F)F)c3)c(OC)c2)CC1`: the inhibition in test [1] is 4.29%; in test [2], 35.4% (active); in test [12], 24.1%; in [13], 45.3%.

As to `CC(C)(C)OC(=O)N1CCC(NC(=O)c2[nH]cnc2C(=O)N[C@@H](Cc2ccccc2)C(=O)OCc2ccccc2)CC1`, the inhibition was 16.1% in test [14] and -4.79% in test [15].

With `COc1ccc(NC(=O)C(c2ccncc2)n2c(=O)c(-c3cc4ccccc4[nH]3)nc3ccccc32)cc1` (stereo not given), the values for the inhibition in [14] and in [15] were 39.5% (active) and 61.5% (active), respectively.
